# ATXN2 expr inh: ATXN2 expression inhibition; actives 0.72% (n = 360,000); AID 1745845; Potency, µM (doses to about 57 µM), without a hit: at the top dose activity change, negative = inhibition, actives largely listed as inhibitors; HEK-293 ATXN2-luciferase reporter, luminescence, 24 h; also: % is scaled to controls: 0 for no effect and ±100 for the full control effect; nearly all actives have a fitted effect of over 55% in size
#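 qHTS (up to 57 uM final) was run with 24 h compound exposure of reporter cells at 37 °C. Each well was multiplexed: SteadyGlo luminescence measured ATXN2-luciferase expression after a fluorogenic Gly-Phe-AFC viability readout (25 uM final).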
# HT1080 IDH1KD tx: HT-1080 IDH1 knockdown cell toxicity (counter line); HT-1080 IDH1 knockdown viability, ATP luminescence, 48 h; actives 2% (n = 360,000); Potency, µM (series often up to 46.1 µM), for inactives: at the top dose activity, negative = toxicity, actives largely listed as cytotoxic; AID 686971;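 also: 0% = DMSO wells and -100% = cell-free medium wells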
#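 Viability of IDH1-knockdown HT-1080 fibrosarcoma cells was assessed by CellTiter-Glo after 48 h at 37 °C with titrated compound; concentration-effect curves were classified by fit quality and response size.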
# HT1080NT lethal: kills 2HG-producing HT-1080-NT fibrosarcoma cells. HT-1080-NT fibrosarcoma viability, CellTiter-Glo ATP luminescence, 48 h. Potency, µM (titrated, usually from 46.1 µM), for the others: at the top dose activity, negative = less viability, usual class: cytotoxic. actives 1.6% (n = 360,000). AID 686970;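 also: NT is the 2HG producing partner of a matched IDH1 knockdown line; 0% = DMSO-treated cells and -100% = media-only wells without cells; nearly all actives have a fitted effect of over 55% in size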
#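 750 cells/well, RPMI + 5% FBS; 2 h settle, compound pin-transfer, 48 h at 37 degrees C. CellTiter-Glo 10 min RT, luminescence. Normalized to DMSO and media-only wells.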
# S2 tox: viability counter-screen for ATXN expression inhibitors; actives 0.49% (n = 400,000); S2 cells (HEK-293 line with an ATXN2-luciferase reporter) viability, CellTiter-Fluor protease fluorescence, 24 h; Potency, µM (top dose mostly 56.7 µM), usual class: cytotoxic; also: nearly all actives have a fitted effect of over 40% in size
# KB-3-1 tox: kills parental KB-3-1 adenocarcinoma cells | KB-3-1 viability, CellTiter-Glo ATP luminescence, 72 h | Potency, µM (titrated, usually from 46.1 µM), actives largely listed as cytotoxic | actives 1.4% (n = 400,000); also: % is scaled to controls: 0 for no effect and ±100 for the full control effect; nearly all actives have a fitted effect of over 60% in size
#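 Viability of parental KB-3-1 cells, measured by CellTiter-Glo luminescence, followed a 72 h incubation at 37 °C with pinned compounds in phenol-red-free DMEM containing 10% FBS.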
# KB-V1 MDR tox: KB-V1 MDR subline cytotoxicity; KB-V1 MDR cells viability, CellTiter-Glo, 72 h; Potency, µM (titrated, usually from 46.1 µM), hits mostly cytotoxic; actives 3.4% (n = 400,000); AID 1347076; also: % is scaled to controls: 0 for no effect and ±100 for the full control effect; nearly all actives have a fitted effect of over 60% in size
#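 Cytotoxicity via CellTiter-Glo luminescence after 72 h compound exposure at 37 degrees C. Cells: drug-selected KB-V1 line, DMEM phenol-red free plus 10% FBS. Compounds tested at multiple concentrations; normalized data fitted to concentration-effect curves.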
# Active calls of the source: *; i = inactive; ? = inconclusive; nt = not tested or not shown; ! = not active in a repeat. Compounds with a hit are over-represented: about 6.2% of the library has one in this group of screens. Calls follow the shape of the dose curve; as a rule, active = well fitted curve in the direction sought with a large enough effect; inconclusive = small, poorly fitted or top-dose-only effect, or another doubt; inactive = no such curve, though single readings can be large; an effect the other way counts as inactive or inconclusive. Potency is read from the fitted curve at half-maximal effect.
SMILES,ATXN2 expr inh,HT1080 IDH1KD tx,HT1080NT lethal,S2 tox,KB-3-1 tox,KB-V1 MDR tox
O=C(Nc1nc2ccccc2[nH]1)c1ccc(S(=O)(=O)N2CCOCC2)cc1,nt,7.4%,5.1%,i,i,i
CCOC(=O)c1ccc(N2C(=O)c3n[nH]c(C)c3C2c2ccc(O)cc2)cc1 (centres undefined),44.3%,-11.7%,-11.8%,i,i,i
Cc1cn([C@@H](CCCCNC(=O)OC(C)(C)C)C(=O)NCCCCCCCCCCC(=O)N2CCN(C(=O)OC(C)(C)C)CC2)nn1,?,?,20.6µM*,15.8µM*,?,i
Nc1nc(-c2ccccc2)nc2sc3c(c12)CCCC3,173.3%,-10.2%,-4.5%,i,i,23.1µM*
O=C(O)CCS(=O)(=O)c1nc(-c2cccs2)cc(C(F)(F)F)n1,23.5%,?,?,i,i,i
CC(C)(C)OC(=O)NCc1ccc(NC(=O)c2nc[nH]c2C(=O)NCCNC(=O)c2[nH]cnc2C(=O)Nc2ccc(CNC(=O)OC(C)(C)C)cc2)cc1,-28.9%,13µM*,11.6µM*,?,i,i
COCCNC(=O)CCCn1c(SCc2ccccc2Cl)nc2c(sc3ccccc32)c1=O,-11.7%,nt,nt,i,i,i
C=C(C)CNC(=S)NNC(=O)c1ccc(Br)cc1,-4.1%,15.9%,18.1%,i,i,?
CCOc1nc(NC(=O)NS(=O)(=O)Oc2cccc(Cl)c2)nc(-c2ccccc2)n1,4.3%,20.0%,0.7%,i,0.0016µM*!,i
CSc1ccccc1C(=O)NCC1Cc2cc(F)cc(-c3cnccn3)c2O1 (centres undefined),nt,nt,nt,i,nt,nt
COc1cccc(NC(=O)CN(C)C(=O)c2ccccc2-c2nc3ccccc3s2)c1,-5.3%,-1.8%,-5.5%,i,i,18.4µM*
CC(C)C(=O)N1CCN(c2ccc(NC(=O)COc3ccccc3[N+](=O)[O-])cc2)CC1,?,?,?,?,?,18.4µM*
COc1ccccc1-c1cc(NC(=O)COc2ccc(C)c(C)c2)n(-c2ccccc2)n1,0.1%,nt,nt,i,i,i
Cc1c(NS(=O)(=O)c2ccc(N(C)C3CCCCC3)c([N+](=O)[O-])c2)c(=O)n(-c2ccccc2)n1C,-8.2%,-0.5%,-4.4%,i,?,14.6µM*
COCCN(CC(=O)Nc1cccc(C)c1C)C(=O)Cc1sc(C)nc1-c1ccc(F)cc1,-15.2%,-0.9%,-3.0%,?,i,i
CC(CS(=O)(=O)c1ccc2c(c1)NC(=O)CS2)C(=O)N1CCN(c2cccc(Cl)c2)CC1 (centres undefined),-1.6%,-9.1%,-5.3%,i,23.1µM*,i
COc1ccc(/C=C2/CCCC(CN(C)C)C2=O)cc1 (centres undefined),?,8.2µM*,5.7%,nt,?,?
Cc1cc(C)n(-c2nc3ccccc3c(=O)n2OCC(=O)OCc2ccccc2)n1,?,?,?,?,23.1µM*,i
Cc1sc2nc(CN3CCCC3)nc(N3CCN(S(=O)(=O)c4cccs4)CC3)c2c1C,-20.7%,16.4µM*,?,?,?,18.4µM*
CCCn1c(=O)[nH]c(=O)c2c1nc(-c1ccc(OC(F)F)c(OC)c1)n2CCOC,0.6%,-1.5%,-1.1%,i,i,i
O=C1CCCC2=C1C(c1ccco1)Nc1ccc3ccccc3c12 (centres undefined),19.3%,?,-10.0%,i,i,20.6µM*
Cc1cccc(Cn2c(SCc3ccc(C(=O)NCc4cccs4)cc3)nc3cccnc32)c1,-15.6%,nt,nt,?,i,?
Cc1ccccc1NC(=S)NCc1ccc2c(c1)cc(C)n2C,?,?,14.6µM*,?,?,20.6µM*
OCCNc1c2ccccc2nc2c(F)c(F)c(F)c(F)c12,7.52µM*,4.61µM*,?,nt,i,?

# Compound activity from PubChem.
